Screening data deposited in PubChem by National Center for Advancing Translational Sciences (NCATS).
This is a sample that favours compounds with a hit; in the whole collection about 2.2% have one here.
GLP-1R agonist: activates the human GLP-1 receptor; P43220; HEK293 GLP-1R CRE-luciferase, luminescence, 4-6 h; cells express a hypersensitive GLP-1R form; Potency, µM (highest dose often 45.6 µM), usual class: activators; hit rate 0.007% among 380,000; AID 624172
Target sequence (P43220 whole entry, looked up): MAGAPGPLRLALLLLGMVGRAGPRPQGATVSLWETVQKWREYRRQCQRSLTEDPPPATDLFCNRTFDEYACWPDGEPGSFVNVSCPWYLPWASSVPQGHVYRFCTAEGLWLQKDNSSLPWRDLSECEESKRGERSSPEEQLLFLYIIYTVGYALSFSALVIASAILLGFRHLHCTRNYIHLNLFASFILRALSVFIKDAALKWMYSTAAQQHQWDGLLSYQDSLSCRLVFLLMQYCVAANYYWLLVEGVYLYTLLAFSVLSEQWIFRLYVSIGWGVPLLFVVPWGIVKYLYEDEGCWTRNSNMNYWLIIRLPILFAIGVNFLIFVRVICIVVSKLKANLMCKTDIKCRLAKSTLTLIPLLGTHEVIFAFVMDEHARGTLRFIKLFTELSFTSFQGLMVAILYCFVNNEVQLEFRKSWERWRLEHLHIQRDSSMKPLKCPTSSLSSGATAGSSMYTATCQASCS
CCT chaperon mod: changes cytosolic chaperonin activity | purified chaperonin ATPase assay, HTRF ADP detection, 30 min | activity change, % (concentration not given with the values), hits read low | hit rate 0.3% among 360,000; in the data active means activity change below about -30%
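ATPase activity: ADP formed was measured by HTRF Transcreener (665/615 nm ratio) after 30 min at 37 deg C with 10 uM ATP. Compounds screened at one 76 uM concentration against 40 or 20 nM TRiC in Tris pH 7.4/KCl/MgCl2/DTT buffer.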
GLP-1R inv ag: inverse agonists of human GLP-1 receptor | hit rate 1.6% among 410,000 | P43220 | HEK293 GLP-1R CRE-luciferase, luminescence, 24 h; GLP-1R form is constitutively active | Potency, µM (series often up to 38.3 µM), hits mostly inhibitors; further: nearly all actives have a fitted effect of over 55% in size
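Using stably transfected HEK293 (constitutively active GLP-1R, cAMP-luciferase reporter), compounds were incubated 24 hr and luciferase measured by luminescence.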
MmCpn inh: inhibitors of Methanococcus maripaludis chaperonin TRiC (MmCpn); Potency, µM (highest dose often 76.9 µM), usual class: inhibitors; hit rate 0.031% among 330,000; AID 504842; purified Mm-Cpn ATPase, ADP Transcreener TR-FRET; further: nearly all actives have a fitted effect of over 80% in size
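Compound-treated chaperonin, 25 nM final, turns over 10 uM ATP at 37°C for 30 min following a 10 min preincubation; ADP generated competes with ADP-d2 for Eu-cryptate antibody, lowering FRET.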
GLP1R cytotox: cytotoxic in the GLP-1 receptor inverse agonist counter-screen; HEK293 cAMP-luciferase reporter cells, luminescence, 24 h; Potency, µM (series often up to 38.3 µM), most hits filed as inhibitors; hit rate 0.13% among 410,000; AID 624418;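 further: loss of luciferase light is scored as toxicity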
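Quantitative HTS format, 1536 wells, 200 cells/uL seeded. Compounds: 23 nL, 24 h, 37 °C. Detection: luciferase reagent, luminescence at 12 min RT; decreased signal taken as cytotoxic.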
uPA generation: inhibitors of cell surface uPA generation | hit rate 0.31% among 330,000 | cell surface uPA generation assay, qHTS | Potency, µM (titrated, usually from 38.3 µM), actives largely listed as inhibitors; active means well fitted inhibition curve with a large enough effect; inconclusive means small, poorly fitted or top-dose-only effect; inactive means no such curve, though single readings can be large or run the other way; tested in mouse RAW 264.7 cells; further: nearly all actives have a fitted effect of over 55% in size
Hits are given with their value. Unless noted, the call rests on the fitted dose curve; in most records, active means well fitted curve in the direction sought with a large enough effect; inconclusive means small, poorly fitted or top-dose-only effect, or another doubt; inactive means no such curve, though single readings can be large; an effect the other way counts as inactive or inconclusive.

For Oc1ccc(COCc2ccc(F)cc2)c2cccnc12 the results were MmCpn inh inactive.
For Cc1ccc(-c2nc3ccc(Cl)cc3n2OC(C)C(=O)O)cc1 (stereo not drawn) the results were GLP-1R agonist inactive, CCT chaperon mod -55.3, GLP-1R inv ag inactive, MmCpn inh inactive, GLP1R cytotox inactive and uPA generation inactive.
`CNc1sc(C(=O)c2cccs2)c(N)c1-c1nc2ccccc2s1` gave GLP-1R agonist inactive, CCT chaperon mod inactive, GLP-1R inv ag inconclusive, MmCpn inh inactive, GLP1R cytotox inconclusive and uPA generation inactive.
Screening Cc1ccc(NC(=O)COc2ccc(/C=N/NC(=O)CSCc3ccccc3)cc2)cc1 returned GLP-1R agonist inactive, CCT chaperon mod inactive, GLP-1R inv ag inactive, MmCpn inh inactive and GLP1R cytotox inactive.
For O=C(CSc1nc2ccccc2s1)N1N=C(c2cccs2)CC1c1ccc(F)cc1 (stereo not drawn) the results were GLP-1R agonist inactive, CCT chaperon mod inactive, GLP-1R inv ag 4µM, MmCpn inh inactive, GLP1R cytotox inactive and uPA generation inactive.
NNc1ccc2c(C(F)(F)F)cc(C(F)(F)F)nc2n1 was read as GLP-1R agonist inactive, CCT chaperon mod inactive, GLP-1R inv ag inactive, MmCpn inh inactive, GLP1R cytotox inactive and uPA generation inactive.
O=C(Nc1ccccc1Cl)N1CCC2(CC1)Oc1ccccc1C(=O)N2Cc1ccc(F)cc1 was read as GLP-1R inv ag inactive and GLP1R cytotox inactive.
For CC/C=C(/C(=O)N[C@@H]1C(=O)N2C(C(=O)OCOC(=O)C(C)(C)C)=C(COC(N)=O)CS[C@H]12)c1csc(N)n1 the results were GLP-1R agonist inactive.
`Cc1ccc(C)c(CN2C(=O)c3ccccc3S(=O)(=O)c3ccc(C(=O)N(C)C4CCCCC4)cc32)c1` gave GLP-1R inv ag inconclusive and GLP1R cytotox inactive.
For CC(NC(=O)CSc1nc2sc3c(c2c(=O)n1-c1ccccc1)CCCC3)c1ccccc1 (stereo not drawn) the results were GLP-1R agonist inactive, CCT chaperon mod inactive, GLP-1R inv ag 8.91µM, MmCpn inh inactive, GLP1R cytotox inactive and uPA generation inactive.
`COc1ccc(NC(=O)CN(C)C(=O)c2cccc(S(=O)(=O)N3CC4(C)CC3CC(C)(C)C4)c2)cc1` (stereo not drawn) gave GLP-1R agonist inactive, CCT chaperon mod inactive, GLP-1R inv ag 11µM, MmCpn inh inactive, GLP1R cytotox inactive and uPA generation inactive.
Screening CC1=C(C(=O)N(C)C)CC(CC(=O)NC(c2ccccc2)c2ccccc2)C(=O)N1Cc1ccc(F)cc1 (stereo not drawn) returned GLP-1R agonist inactive, CCT chaperon mod inactive, GLP-1R inv ag inactive and GLP1R cytotox inactive.
`CC(C)N(C(=O)COC(=O)c1cccc(N(C)C)c1)c1ccccc1` gave GLP-1R agonist inactive, CCT chaperon mod inactive, GLP-1R inv ag 4.5µM, MmCpn inh inactive, GLP1R cytotox inactive and uPA generation inactive.
CCOc1ccc(OCC)c(NC(=O)CCc2nc3cccnc3n2-c2ccccc2)c1 was read as GLP-1R inv ag inactive and GLP1R cytotox inactive.
OCCCn1c(C2CCCN2c2nc(-c3ccc(F)cc3)cs2)nc2cc(Cl)c(Cl)cc21 (stereo not drawn) was read as GLP-1R agonist inactive, CCT chaperon mod inactive, GLP-1R inv ag inconclusive, GLP1R cytotox inactive and uPA generation inactive.
CCCCCCCCCCCCCCCCCC(=O)OCCO was read as GLP-1R agonist inactive.
COc1cc2c(ccc3cc(OC)c(OC)c(O)c32)cc1O was read as GLP-1R agonist inactive, CCT chaperon mod inactive, GLP-1R inv ag inactive, MmCpn inh inactive, GLP1R cytotox inactive and uPA generation 10µM.
For CCC(C)(C)OC(=O)N[C@@H](Cc1c[nH]c2ccccc12)C(=O)N[C@@H](CCSC)C(=O)N[C@@H](CC(=O)O)C(=O)N[C@@H](Cc1ccccc1)C(N)=O the results were GLP-1R agonist inactive.
Screening Cc1ccc(C)n1-c1c(C(=O)NCCCN2CCN(c3ccc(F)cc3)CC2)sc2ncccc12 returned GLP-1R inv ag inactive and GLP1R cytotox inactive.
O=C(OCc1ccccc1)/C(=C/c1cccc(Br)c1)NC(=O)c1ccco1 was read as GLP-1R agonist inactive, CCT chaperon mod inactive, GLP-1R inv ag 10µM, MmCpn inh inactive, GLP1R cytotox inactive and uPA generation inactive.
Screening COc1cccc(CN2C(=O)c3ccccc3Sc3ccc(C(=O)NCc4ccccc4)cc32)c1 returned GLP-1R agonist inactive, GLP-1R inv ag inactive and GLP1R cytotox inactive.
